Test results published in PubChem BioAssay.
Calls of active or inactive are those of the source. Unless noted, no stated cut-off is given here; in the data, active means inhibition above about 80%; inactive means the rest.

How the values were obtained:
[1] = LFS_MB_P medulloblastoma growth inhibition, cell-based, chromothripsis tumors, cisplatin or BGB combos (AID 1671449); conditions: LFS_MB_P medulloblastoma cells;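 further: cells exposed for 96 hours; 0% = vehicle DMSO and 100% = killing by high DMSO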
[2] = HDN33 neuroblastoma growth inhibition, cell-based, chromothripsis tumors, cisplatin or BGB combos (AID 1671450); conditions: HDN33 neuroblastoma cells, stronger effect = higher value;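 further: cells exposed to compound for four days; 0% = vehicle DMSO and 100% = cell killing by high DMSO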
[3] = ICB984 medulloblastoma cell growth inhibition, synergistic combos for chromothripsis tumors, cisplatin or BGB combos (AID 1671451; call rule not given here;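 further: cells exposed for 96 hours before readout; 0% = vehicle DMSO and 100% = killing by high DMSO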); conditions: ICB984 medulloblastoma cells, drug combinations, stronger effect = higher value
[4] = LFS_MB_1R medulloblastoma cell growth inhibition, synergistic combos for chromothripsis tumors, cisplatin or BGB combos (AID 1671452); conditions: LFS_MB_1R medulloblastoma cells, stronger effect = higher value;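 further: cells exposed for 96 hours before readout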
[5] = HTB85 osteosarcoma cell growth inhibition, synergistic combos for chromothripsis tumors, BGB or cisplatin IC20 combos (AID 1671453); conditions: HTB85 osteosarcoma cells, drug combinations, stronger effect = higher value;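 further: cells exposed for 96 hours before readout; 0% = vehicle DMSO and 100% = high DMSO killing control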
[6] = CRL2098 osteosarcoma cell growth inhibition, synergistic combos for chromothripsis tumors, BGB or cisplatin IC20 combos (AID 1671454); conditions: CRL2098 osteosarcoma cells, drug combinations, stronger effect = higher value;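 further: cells exposed for 96 h before readout; 0% = vehicle DMSO and 100% = killing by high DMSO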
[7] = HD-MB03 medulloblastoma cell growth inhibition, synergistic combos for chromothripsis tumors, BGB or cisplatin IC20 combos (AID 1671455; in the data active means inhibition above about 83%;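 further: 0% = vehicle DMSO and 100% = high DMSO as cytotoxic control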); conditions: HD-MB03 medulloblastoma cells, stronger effect = higher value
[8] = UWB1.289 ovarian carcinoma cell growth inhibition, synergistic combos for chromothripsis tumors, BGB or cisplatin combos (AID 1671456); conditions: UWB1.289 ovarian carcinoma cells, stronger effect = higher value;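 further: cells exposed to compound for four days; 0% = vehicle DMSO and 100% = killing by high DMSO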
[9] = LFS_MB_2R medulloblastoma cell growth inhibition, synergistic combos for chromothripsis tumors, cisplatin combos (AID 1671457); conditions: LFS_MB_2R medulloblastoma cells, stronger effect = higher value;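 further: cells exposed to compound for four days before readout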
[10] = MDA-MB-436 breast carcinoma cell growth inhibition, synergistic combos for chromothripsis tumors, BGB or cisplatin combos (AID 1671458; call rule not given here;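 further: cells exposed for 96 hours; 0% = vehicle DMSO and 100% = killing by high DMSO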); conditions: MDA-MB-436 breast carcinoma growth inhibition, drug combinations, stronger effect = higher value
[11] = UWB1.289_BRCA1 ovarian cancer growth, cell-based, BGB or cisplatin combinations (AID 1671459); conditions: UWB1.289 BRCA1 ovarian carcinoma, drug combinations, stronger effect = higher value
[12] = human astrocyte viability loss, single and combined drugs, cytotoxicity control for chromothriptic childhood tumor combination screen, cell-based, BGB or cisplatin IC20 combos (AID 1671460); conditions: Human astrocytes, drug combinations, stronger effect = higher value;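 further: cells exposed to compounds for 96 hours before viability readout; 0% = vehicle and 100% = killing control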
[13] = growth inhibition of BT084 medulloblastoma cells, cell-based, ICGC_MB145, cisplatin and BGB IC40 combos (AID 1671461); conditions: drug combinations, stronger effect = higher value;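 further: cells exposed to drugs for 96 hours; 0% = vehicle DMSO and 100% = high DMSO full killing control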
[14] = growth inhibition of RCMB18 medulloblastoma cells, cell-based, cisplatin and BGB IC40 combos (AID 1671462); conditions: stronger effect = higher value;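 further: cells exposed to compound for four days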
[15] = growth inhibition of CRL1545 osteosarcoma cells, cell-based, cisplatin and BGB IC20 combos (AID 1671464); conditions: stronger effect = higher value;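 further: cells exposed to compound for 96 hours before readout; 0% = vehicle DMSO and 100% = high DMSO killing control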
[16] = at 0.5 µM, stronger effect = higher value
[17] = measured here: combination with BGB IC20, at 0.005 µM
[18] = measured here: combination with BGB IC40, at 0.005 µM
[19] = measured here: combination with BGB IC40, at 0.05 µM
[20] = measured here: combination with cisplatin, at 0.5 µM, stronger effect = higher value
[21] = measured here: combination with cisplatin, at 5 µM, stronger effect = higher value
[22] = measured here: with BGB IC20 combination, at 0.5 µM
[23] = measured here: with cisplatin IC20 combination, at 0.5 µM
[24] = measured here: 5 uM single agent, at 5 µM
[25] = measured here: combination with cisplatin, at 0.5 µM
[26] = measured here: combination with cisplatin, at 5 µM
[27] = measured here: with BGB IC20, at 0.5 µM
[28] = measured here: with BGB IC20, at 5 µM
[29] = measured here: with cisplatin IC20, at 0.5 µM
[30] = measured here: with cisplatin IC20, at 5 µM
[31] = measured here: combination with BGB at IC20, at 0.5 µM
[32] = measured here: combination with cisplatin at IC20, at 0.5 µM
[33] = measured here: combo with BGB at IC20, at 0.5 µM
[34] = measured here: combo with cisplatin at IC20, at 0.5 µM
[35] = measured here: inhibition with BGB combination, at 0.05 µM
[36] = measured here: inhibition with cisplatin combination, at 0.05 µM
[37] = measured here: BGB combination, at 0.5 µM
[38] = measured here: BGB combination, at 5 µM
[39] = measured here: cisplatin combination, at 0.5 µM
[40] = measured here: cisplatin combination, at 5 µM
[41] = BGB combination, concentration series, at 5 µM
[42] = cisplatin combination, concentration series, at 5 µM
[43] = measured here: combo with BGB IC20, at 0.5 µM
[44] = measured here: combo with cisplatin IC20, at 0.5 µM
[45] = cisplatin combination, at 0.5 µM
[46] = measured here: BGB IC40 combination 0.05 uM, at 0.05 µM
[47] = measured here: BGB IC40 combination, at 0.05 µM

C[C@@H]1COCCN1c1cc(C2(S(C)(=O)=O)CC2)nc(-c2cccc3[nH]ccc23)n1
inhibition [1, 16]: -25.8% (inactive)
inhibition [1, 17]: 7.6%
inhibition [1, 18]: 5.5%
inhibition [1, 19]: -17.8%
inhibition [1, 20]: -15.1%
inhibition [1, 21]: 49.8%
inhibition ([2]; BGB combo, at 5 µM): 86.9%
inhibition ([2]; at 0.5 µM): 36.8% (inactive)
inhibition ([2]; cisplatin combo, at 5 µM): 93.4%
inhibition [2, 22]: 34.2%
inhibition [2, 23]: 50.8%
inhibition ([2]; single agent, at 5 µM): 94%
inhibition ([3]; BGB IC20 combo, at 0.005 µM): 23.5%
inhibition ([3]; BGB IC40 combo, at 0.005 µM): 27.9%
inhibition ([3]; BGB IC40 combo, at 0.05 µM): 49.2%
inhibition ([3]; at 0.5 µM): -13.7% (inactive)
inhibition ([3]; cisplatin combo, at 0.05 µM): 47.4%
inhibition ([3]; cisplatin combo, at 0.5 µM): 1.99%
inhibition ([3]; cisplatin combo, at 5 µM): -26.9%
inhibition [3, 24]: 12.7%
inhibition ([4]; at 0.5 µM): 10% (inactive)
inhibition [4, 19]: -3.56%
inhibition [4, 25]: 20.8%
inhibition [4, 26]: 56.7%
inhibition ([5]; at 0.5 µM): 20.9% (inactive)
inhibition [5, 27]: 21%
inhibition [5, 28]: 63.3%
inhibition [5, 29]: 29.2%
inhibition [5, 30]: 91.9%
inhibition ([5]; single agent, at 5 µM): 73.8%
inhibition ([6]; at 0.5 µM): 20.1% (inactive)
inhibition [6, 31]: 11.9%
inhibition [6, 32]: 19.4%
inhibition ([7]; at 0.5 µM): 38% (inactive)
inhibition [7, 33]: 11.4%
inhibition [7, 34]: 91.1%
inhibition ([8]; at 0.5 µM): 63.9% (inactive)
inhibition [8, 35]: 6.56%
inhibition [8, 36]: -6.75%
inhibition ([9]; at 0.5 µM): 13.6% (inactive)
inhibition [9, 25]: 20.6%
inhibition [9, 26]: 51.4%
inhibition ([10]; at 0.5 µM): 22.5% (inactive)
inhibition [10, 37]: 8.94%
inhibition [10, 38]: 45.1%
inhibition [10, 39]: 30.1%
inhibition [10, 40]: 85.8%
inhibition [11, 41]: 93.1%
inhibition ([11]; at 0.5 µM): 65.4% (inactive)
inhibition [11, 42]: 117%
inhibition ([12]; at 0.5 µM): 23.1% (inactive)
inhibition [12, 43]: 14.4%
inhibition [12, 44]: 30.8%
inhibition ([13]; at 0.5 µM): 17% (inactive)
inhibition [13, 45]: 14.1%
inhibition ([13]; cisplatin combination, at 5 µM): 58%
inhibition [13, 46]: -18.4%
inhibition ([13]; single agent, at 5 µM): 44.6%
inhibition ([14]; at 0.5 µM): 25.2% (inactive)
inhibition ([14]; cisplatin combo, at 5 µM): 34.6%
inhibition [14, 47]: -0.169%
inhibition [14, 25]: 44.8%
inhibition ([14]; single agent, at 5 µM): 51.4%
inhibition ([15]; at 0.5 µM): 76.6% (inactive)
inhibition [15, 22]: 71%
inhibition [15, 23]: 79.1%
inhibition ([15]; single agent, at 0.05 µM): 21.8%
inhibition ([15]; single agent, at 5 µM): 97.9%

C[n+]1ccc(-c2c3nc(c(-c4cc[n+](C)cc4)c4ccc([nH]4)c(-c4cc[n+](C)cc4)c4nc(c(-c5cc[n+](C)cc5)c5ccc2[nH]5)C=C4)C=C3)cc1
inhibition [1, 16]: -16.4% (inactive)
inhibition [1, 17]: 4.93%
inhibition [1, 18]: -7.27%
inhibition [1, 19]: 5.45%
inhibition [1, 20]: -7.43%
inhibition [1, 21]: 6.44%
inhibition ([2]; BGB combo, at 5 µM): -33%
inhibition ([2]; at 0.5 µM): -31.4% (inactive)
inhibition ([2]; cisplatin combo, at 5 µM): -48.7%
inhibition [2, 22]: -41%
inhibition [2, 23]: -34.4%
inhibition ([2]; single agent, at 5 µM): -48.2%
inhibition ([3]; BGB IC20 combo, at 0.005 µM): -7.96%
inhibition ([3]; BGB IC40 combo, at 0.005 µM): -38.9%
inhibition ([3]; BGB IC40 combo, at 0.05 µM): -28.5%
inhibition ([3]; at 0.5 µM): -22.5% (inactive)
inhibition ([3]; cisplatin combo, at 0.05 µM): -33.6%
inhibition ([3]; cisplatin combo, at 0.5 µM): -35.2%
inhibition ([3]; cisplatin combo, at 5 µM): -30.8%
inhibition [3, 24]: -3.94%
inhibition ([4]; at 0.5 µM): -33.2% (inactive)
inhibition [4, 19]: -38.7%
inhibition [4, 25]: -36.8%
inhibition [4, 26]: -24.6%
inhibition ([5]; at 0.5 µM): -31.3% (inactive)
inhibition [5, 27]: -48.7%
inhibition [5, 28]: -28.8%
inhibition [5, 29]: -29.2%
inhibition [5, 30]: 1.2%
inhibition ([5]; single agent, at 5 µM): -24.3%
inhibition ([6]; at 0.5 µM): -75.6% (inactive)
inhibition [6, 31]: -55.7%
inhibition [6, 32]: -59.6%
inhibition ([7]; at 0.5 µM): -18.1% (inactive)
inhibition [7, 33]: -21.5%
inhibition [7, 34]: -12.4%
inhibition ([8]; at 0.5 µM): -15% (inactive)
inhibition [8, 35]: -39.4%
inhibition [8, 36]: -10%
inhibition ([9]; at 0.5 µM): -18.1% (inactive)
inhibition [9, 25]: -16.6%
inhibition [9, 26]: -12.4%
inhibition ([10]; at 0.5 µM): -9.73% (inactive)
inhibition [10, 37]: -10.7%
inhibition [10, 38]: -18%
inhibition [10, 39]: -7.22%
inhibition [10, 40]: -11.9%
inhibition [11, 41]: -36.3%
inhibition ([11]; at 0.5 µM): -17.4% (inactive)
inhibition [11, 42]: -6.54%
inhibition ([12]; at 0.5 µM): -1.53% (inactive)
inhibition [12, 43]: 4.28%
inhibition [12, 44]: 3.89%
inhibition ([13]; at 0.5 µM): -2.03% (inactive)
inhibition [13, 45]: -16.4%
inhibition ([13]; cisplatin combination, at 5 µM): 4.22%
inhibition [13, 46]: -24.6%
inhibition ([13]; single agent, at 5 µM): -14.3%
inhibition ([14]; at 0.5 µM): -13.6% (inactive)
inhibition ([14]; cisplatin combo, at 5 µM): 1.63%
inhibition [14, 47]: -15.7%
inhibition [14, 25]: -4.98%
inhibition ([14]; single agent, at 5 µM): -32.1%
inhibition ([15]; at 0.5 µM): -40.2% (inactive)
inhibition [15, 22]: -36.3%
inhibition [15, 23]: -42.2%
inhibition ([15]; single agent, at 0.05 µM): -36.8%
inhibition ([15]; single agent, at 5 µM): 45%
